# Compounds without any hit were thinned out: in the full panel of roughly 79,000, 15% have a hit. Unmarked numbers belong to inactive results. The source made the active and inactive calls. Cut-off read from the data, not from the text of the source: active = growth inhibition above about 70%; inactive = the rest.
# What was measured:
# [1] = NCI Yeast Anticancer Drug Screen. Data for the rad52 strain (AID 147);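 note: 0% = growth of vehicle-treated control cultures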; conditions: S. cerevisiae rad52 mutant growth inhibition, active compounds read high
# How it was run: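 The repair-mutant yeast strain was incubated with compounds, then growth was read and inhibition derived relative to vehicle.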
# [2] = NCI Yeast Anticancer Drug Screen. Data for the wt1 strain (AID 149);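 note: 0% = growth of vehicle-treated wt1 cultures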; conditions: S. cerevisiae wt1 strain (SPY 50644) growth inhibition, active compounds read high
# How it was run: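 The wt1 strain was treated with compounds, and growth was compared with vehicle-treated cultures to give inhibition.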
# [3] = NCI Yeast Anticancer Drug Screen. Data for the mgt1 strain (AID 153); conditions: S. cerevisiae mgt1 mutant growth inhibition, active compounds read high
# How it was run: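 Vehicle-normalized growth inhibition is determined in mgt1 yeast, a strain selected for a defined alteration in DNA repair or cell cycle control.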
# [4] = NCI Yeast Anticancer Drug Screen. Data for the rad50 strain (AID 155);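 note: 0% = growth of vehicle-only cultures of the same strain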; conditions: S. cerevisiae rad50 strain growth inhibition, active compounds read high
# How it was run: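 Cells are treated with compound, grown, and their growth is then scored against vehicle-only cultures of the same repair-deficient yeast strain.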
# [5] = NCI Yeast Anticancer Drug Screen. Data for the mec2-1 strain (AID 157); conditions: S. cerevisiae mec2-1 strain, active compounds read high
# How it was run: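 Mutant yeast (mec2-1) grown with compound; growth inhibition relative to vehicle control reported.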
# [6] = NCI Yeast Anticancer Drug Screen. Data for the sgs1 mgt1 strain (AID 161);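 note: 0% = growth of cultures given vehicle only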; conditions: S. cerevisiae sgs1 mgt1 strain, active compounds read high
# How it was run: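 Percent growth inhibition was derived by comparing compound-exposed mutant yeast with vehicle-exposed cultures. The strain carries alterations in DNA damage repair.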
# [7] = NCI Yeast Anticancer Drug Screen. Data for the CLN2oe strain (AID 163);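 note: 0% = growth of vehicle-only control cultures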; conditions: S. cerevisiae CLN2oe strain, active compounds read high
# How it was run: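 Compounds are applied to yeast harbouring a defined cell-cycle control change; reduced growth compared with vehicle-treated controls gives the value.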
# [8] = NCI Yeast Anticancer Drug Screen. Data for the cln2 rad14 strain (AID 165);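 note: 0% = growth equal to vehicle treated cultures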; conditions: S. cerevisiae cln2 rad14 strain, active compounds read high
# How it was run: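 Readout is yeast growth inhibition versus vehicle-treated controls, using a strain with cln2 and rad14 alterations exposed to compound.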
# [9] = NCI Yeast Anticancer Drug Screen. Data for the bub3 strain (AID 167); conditions: S. cerevisiae bub3 mutant strain, active compounds read high
# How it was run: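 Part of a panel of yeast mutants defective in DNA damage repair or cell cycle regulation. Each strain is grown with compound, and inhibition is calculated relative to solvent-treated cultures.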
# [10] = NCI Yeast Anticancer Drug Screen. Data for the wt2 strain (AID 169);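 note: 0% = growth of vehicle-treated yeast cultures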; conditions: S. cerevisiae wt2 strain growth inhibition, active compounds read high
# How it was run: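 Against vehicle-treated controls, the growth of yeast exposed to each compound was compared, and the inhibition was recorded.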
# [11] = NCI Yeast Anticancer Drug Screen. Data for the mlh1 strain (AID 171);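 note: 0% = growth of vehicle-treated control cultures of the same strain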; conditions: S. cerevisiae mlh1 strain growth inhibition, active compounds read high
# How it was run: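 Measured: yeast growth. Reference: vehicle-treated controls. Organism: strain with a defined alteration affecting DNA damage repair or cell cycle control, treated with compound.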
# [12] = NCI Yeast Anticancer Drug Screen. Data for the sgs1 strain (AID 173);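 note: 0% = growth of vehicle-only control cultures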; conditions: S. cerevisiae sgs1 mutant, active compounds read high
# How it was run: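 Each compound was added to cultures of the altered yeast strain. Growth was recorded, and inhibition was derived by comparison with vehicle controls.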
# [13] = NCI Yeast Anticancer Drug Screen. Data for the mlh1 rad18 strain (AID 175); conditions: S. cerevisiae mlh1 rad18 strain growth inhibition, active compounds read high
# How it was run: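 Genetically defined yeast (DNA repair-deficient) exposed to compounds; growth inhibition determined relative to vehicle.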
# [14] = NCI Yeast Anticancer Drug Screen. Data for the rad18 strain (AID 177); conditions: S. cerevisiae rad18 mutant growth inhibition, active compounds read high
# How it was run: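 Vehicle-treated cultures served as the baseline for scoring compound-induced growth inhibition in DNA-repair-mutant yeast.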
# [15] = NCI Yeast Anticancer Drug Screen. Data for the rad14 strain (AID 159);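 note: 0% = growth of vehicle-treated control cultures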; conditions: S. cerevisiae rad14 strain growth inhibition, active compounds read high
# How it was run: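 Readout: yeast growth inhibition, referenced to vehicle-only cultures. Strain bears a defined alteration in DNA damage repair.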
# [16] = at 5.0 µM (retest, dose inferred, filed as 0.5)
# [17] = at 50.0 µM (retest, dose inferred, filed as 5.0)
compound,measurement,setting,value
N#Cc1c(N)[nH]c2ccc(Sc3ccccc3)cc12,growth inhibition,[1]; at 1.2 µM,1%
same,growth inhibition,[1]; at 3.7 µM,0%
same,growth inhibition,[1]; at 11.0 µM,14%
same,growth inhibition,[1]; at 33.0 µM,94% (active)
same,growth inhibition,[1]; at 100.0 µM,81% (active)
same,growth inhibition,[2]; at 1.2 µM,1%
same,growth inhibition,[2]; at 3.7 µM,5%
same,growth inhibition,[2]; at 11.0 µM,1%
same,growth inhibition,[2]; at 33.0 µM,82% (active)
same,growth inhibition,[2]; at 100.0 µM,93% (active)
same,growth inhibition,[3]; at 1.2 µM,-1%
same,growth inhibition,[3]; at 3.7 µM,-2%
same,growth inhibition,[3]; at 11.0 µM,9%
same,growth inhibition,[3]; at 33.0 µM,96% (active)
same,growth inhibition,[3]; at 100.0 µM,97% (active)
same,growth inhibition,[4]; at 1.2 µM,1%
same,growth inhibition,[4]; at 3.7 µM,0%
same,growth inhibition,[4]; [16],-3%
same,growth inhibition,[4]; at 11.0 µM,23%
same,growth inhibition,[4]; at 33.0 µM,93% (active)
same,growth inhibition,[4]; [17],44%
same,growth inhibition,[4]; at 50.0 µM,46.1%
same,growth inhibition,[4]; at 100.0 µM,96% (active)
same,growth inhibition,[5]; at 1.2 µM,-2%
same,growth inhibition,[5]; at 3.7 µM,2%
same,growth inhibition,[5]; [16],-22%
same,growth inhibition,[5]; at 11.0 µM,6%
same,growth inhibition,[5]; at 33.0 µM,93% (active)
same,growth inhibition,[5]; [17],-6%
same,growth inhibition,[5]; at 50.0 µM,62.8%
same,growth inhibition,[5]; at 100.0 µM,97% (active)
same,growth inhibition,[6]; [16],-3%
same,growth inhibition,[6]; [17],40%
same,growth inhibition,[6]; at 50.0 µM,52.9%
same,growth inhibition,[7]; at 1.2 µM,-6%
same,growth inhibition,[7]; at 3.7 µM,-22%
same,growth inhibition,[7]; at 11.0 µM,12%
same,growth inhibition,[7]; at 33.0 µM,95% (active)
same,growth inhibition,[7]; at 100.0 µM,96% (active)
same,growth inhibition,[8]; [16],-3%
same,growth inhibition,[8]; [17],14%
same,growth inhibition,[8]; at 50.0 µM,-0.8%
same,growth inhibition,[9]; at 1.2 µM,-5%
same,growth inhibition,[9]; at 3.7 µM,-6%
same,growth inhibition,[9]; [16],12%
same,growth inhibition,[9]; at 11.0 µM,6%
same,growth inhibition,[9]; at 33.0 µM,93% (active)
same,growth inhibition,[9]; [17],51%
same,growth inhibition,[9]; at 50.0 µM,52.4%
same,growth inhibition,[9]; at 100.0 µM,96% (active)
same,growth inhibition,[10]; at 1.2 µM,0%
same,growth inhibition,[10]; at 3.7 µM,1%
same,growth inhibition,[10]; at 11.0 µM,4%
same,growth inhibition,[10]; at 33.0 µM,92% (active)
same,growth inhibition,[10]; at 100.0 µM,96% (active)
same,growth inhibition,[11]; at 1.2 µM,-1%
same,growth inhibition,[11]; at 3.7 µM,3%
same,growth inhibition,[11]; at 11.0 µM,11%
same,growth inhibition,[11]; at 33.0 µM,96% (active)
same,growth inhibition,[11]; at 100.0 µM,97% (active)
same,growth inhibition,[12]; at 1.2 µM,-3%
same,growth inhibition,[12]; at 3.7 µM,5%
same,growth inhibition,[12]; at 11.0 µM,23%
same,growth inhibition,[12]; at 33.0 µM,95% (active)
same,growth inhibition,[12]; at 100.0 µM,97% (active)
same,growth inhibition,[13]; [16],19%
same,growth inhibition,[13]; [17],85% (active)
same,growth inhibition,[13]; at 50.0 µM,70.5% (active)
same,growth inhibition,[14]; at 1.2 µM,12%
same,growth inhibition,[14]; at 3.7 µM,37%
same,growth inhibition,[14]; at 11.0 µM,87% (active)
same,growth inhibition,[14]; at 33.0 µM,95% (active)
same,growth inhibition,[14]; at 100.0 µM,96% (active)
COc1ccc2c(c1)C(=O)c1ccccc1C2,growth inhibition,[1]; at 1.2 µM,3%
same,growth inhibition,[1]; at 3.7 µM,9%
same,growth inhibition,[1]; at 11.0 µM,20%
same,growth inhibition,[1]; at 33.0 µM,35%
same,growth inhibition,[1]; at 100.0 µM,34%
same,growth inhibition,[2]; at 1.2 µM,2%
same,growth inhibition,[2]; at 3.7 µM,1%
same,growth inhibition,[2]; at 11.0 µM,5%
same,growth inhibition,[2]; at 33.0 µM,6%
same,growth inhibition,[2]; at 100.0 µM,4%
same,growth inhibition,[3]; at 1.2 µM,-4%
same,growth inhibition,[3]; at 3.7 µM,2%
same,growth inhibition,[3]; at 11.0 µM,5%
same,growth inhibition,[3]; at 33.0 µM,7%
same,growth inhibition,[3]; at 100.0 µM,10%
same,growth inhibition,[4]; at 1.2 µM,3%
same,growth inhibition,[4]; at 3.7 µM,18%
same,growth inhibition,[4]; [16],-23%
same,growth inhibition,[4]; at 11.0 µM,31%
same,growth inhibition,[4]; at 33.0 µM,48%
same,growth inhibition,[4]; [17],30%
same,growth inhibition,[4]; at 50.0 µM,7%
same,growth inhibition,[4]; at 100.0 µM,35%
same,growth inhibition,[5]; at 1.2 µM,-1%
same,growth inhibition,[5]; at 3.7 µM,5%
same,growth inhibition,[5]; [16],-4%
same,growth inhibition,[5]; at 11.0 µM,-1%
same,growth inhibition,[5]; at 33.0 µM,6%
same,growth inhibition,[5]; [17],23%
same,growth inhibition,[5]; at 50.0 µM,24.4%
same,growth inhibition,[5]; at 100.0 µM,6%
same,growth inhibition,[15]; at 1.2 µM,1%
same,growth inhibition,[15]; at 3.7 µM,6%
same,growth inhibition,[15]; at 11.0 µM,8%
same,growth inhibition,[15]; at 33.0 µM,6%
same,growth inhibition,[15]; at 100.0 µM,7%
same,growth inhibition,[6]; [16],19%
same,growth inhibition,[6]; [17],0%
same,growth inhibition,[6]; at 50.0 µM,-5.05%
same,growth inhibition,[7]; at 1.2 µM,-3%
same,growth inhibition,[7]; at 3.7 µM,-1%
same,growth inhibition,[7]; at 11.0 µM,0%
same,growth inhibition,[7]; at 33.0 µM,9%
same,growth inhibition,[7]; at 100.0 µM,4%
same,growth inhibition,[9]; at 1.2 µM,42%
same,growth inhibition,[9]; at 3.7 µM,67%
same,growth inhibition,[9]; [16],65%
same,growth inhibition,[9]; at 11.0 µM,74% (active)
same,growth inhibition,[9]; at 33.0 µM,82% (active)
same,growth inhibition,[9]; [17],85% (active)
same,growth inhibition,[9]; at 50.0 µM,75% (active)
same,growth inhibition,[9]; at 100.0 µM,80% (active)
same,growth inhibition,[10]; at 1.2 µM,-1%
same,growth inhibition,[10]; at 3.7 µM,3%
same,growth inhibition,[10]; at 11.0 µM,6%
same,growth inhibition,[10]; at 33.0 µM,7%
same,growth inhibition,[10]; at 100.0 µM,7%
same,growth inhibition,[11]; at 1.2 µM,1%
same,growth inhibition,[11]; at 3.7 µM,-1%
same,growth inhibition,[11]; at 11.0 µM,4%
same,growth inhibition,[11]; at 33.0 µM,11%
same,growth inhibition,[11]; at 100.0 µM,28%
same,growth inhibition,[12]; at 1.2 µM,-3%
same,growth inhibition,[12]; at 3.7 µM,-4%
same,growth inhibition,[12]; at 11.0 µM,0%
same,growth inhibition,[12]; at 33.0 µM,0%
same,growth inhibition,[12]; at 100.0 µM,1%
same,growth inhibition,[13]; [16],2%
same,growth inhibition,[13]; [17],31%
same,growth inhibition,[13]; at 50.0 µM,15.6%
same,growth inhibition,[14]; at 1.2 µM,-2%
same,growth inhibition,[14]; at 3.7 µM,-1%
same,growth inhibition,[14]; at 11.0 µM,6%
same,growth inhibition,[14]; at 33.0 µM,7%
same,growth inhibition,[14]; at 100.0 µM,-6%
